# Shown are actives, neighbours in structure and some others; about 12% of the full set was active somewhere.
# Sfp inh – blocks B. subtilis Sfp PPTase activity | Q9F4F7 | Biochemical Sfp PPTase activity, qHTS | Potency, µM, for inactives: largest response in the series, negative = inhibition, actives largely listed as inhibitors | 310,000 compounds, 3.5% hits | AID 1490;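 further: the enzyme is Sfp with the accession as filed and its product quenches rhodamine fluorescence; 0% = enzyme reaction without inhibitor and -100% = no enzyme wells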
#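 After 15 min at room temperature with compound, 15 nM Sfp received 5 uM rhodamine-CoA plus 12.5 uM BHQ-2-ybbR (50 mM Hepes pH 7.6, 10 mM MgCl2). Rate came from the fluorescence difference over 30 min, ex 525/em 598 nm.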
# G9a inh – inhibitors of human histone lysine methyltransferase G9a | Q96KQ7 | G9a H3K9 monomethylation, AlphaScreen, 2 h | Potency, µM (series often up to 102 µM), for the others: top-dose activity, negative = inhibition, actives largely listed as inhibitors | 350,000 compounds, 8.8% hits | AID 504332; further: on the % scale 0 is the no-effect control and ±100 the full control effect; nearly all actives have a fitted effect of over 75% in size
# Target sequence (Q96KQ7 913-1193 limits assumed): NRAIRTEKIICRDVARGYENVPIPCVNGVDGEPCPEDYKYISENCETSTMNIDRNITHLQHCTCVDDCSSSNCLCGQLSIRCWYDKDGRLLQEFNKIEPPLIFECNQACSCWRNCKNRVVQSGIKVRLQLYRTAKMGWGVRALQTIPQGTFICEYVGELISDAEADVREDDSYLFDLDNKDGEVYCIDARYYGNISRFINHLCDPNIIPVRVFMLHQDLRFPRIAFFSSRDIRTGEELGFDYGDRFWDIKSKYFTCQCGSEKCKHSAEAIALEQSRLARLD
#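 Methyltransferase reactions run at room temperature for 2 h (20 nM enzyme, 500 nM biotin-H3K9 peptide, 20 uM SAM) after a 15 min compound preincubation; product detected by AlphaScreen beads and anti-H3K9me1 antibody.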
# JMJD2A Tudor inh – blocks the human JMJD2A Tudor domain | O75164 | AlphaScreen JMJD2A-Tudor / H3K4me3 peptide binding | Potency, µM (series often up to 114 µM), without a hit: top-dose activity change, negative = inhibition, hits mostly inhibitors | 390,000 compounds, 4.4% hits | AID 504339; further: on the % scale 0 is the no-effect control and ±100 the full control effect; nearly all actives have a fitted effect of over 50% in size
# BAZ2B inh – inhibitors of human BAZ2B bromodomain; Potency, µM (series often up to 114 µM), for the others: at the top dose activity change, negative = inhibition, actives largely listed as inhibitors; AlphaScreen BAZ2B-H3K14Ac peptide displacement; AID 504333; 360,000 compounds, 4.4% hits; further: on the % scale 0 is the no-effect control and ±100 the full control effect; nearly all actives have a fitted effect of over 60% in size
#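 Inhibition is scored as reduced AlphaScreen emission. The BAZ2B/b-H3(5-23)K14Ac complex (50 nM each) in PBS pH 7.4, 0.01% Tween-20 meets compound (up to 110 uM) for 30 min at RT before bead addition.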
# L3MBTL1 inh – inhibitors of human L3MBTL1; Q9Y468; AlphaScreen L3MBTL1–H3K9me1 peptide binding; Potency, µM (doses to about 57.1 µM), for inactives: at the highest dose activity, negative = inhibition, most hits filed as inhibitors; 230,000 compounds, 0.66% hits; further: on the % scale 0 is the no-effect control and ±100 the full control effect; nearly all actives have a fitted effect of over 60% in size
#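 Read-out is AlphaScreen signal from streptavidin donor and nickel chelate acceptor beads (10 ug/mL final each) bridging L3MBTL1 (50 nM) and biotinylated K9-monomethylated H3(1-15) peptide (75 nM), after 30 min compound exposure at room temperature.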
# HP1b binding inh – HP1-beta chromodomain-methylated histone interaction inhibition; AlphaScreen HP1-beta / biotin-H3K9me3 peptide binding; 390,000 compounds, 0.56% hits; Potency, µM (highest dose often 114 µM), for inactives: at the top dose activity change, negative = inhibition, hits mostly inhibitors; further: nearly all actives have a fitted effect of over 70% in size
# Target sequence (P83916 whole entry, looked up): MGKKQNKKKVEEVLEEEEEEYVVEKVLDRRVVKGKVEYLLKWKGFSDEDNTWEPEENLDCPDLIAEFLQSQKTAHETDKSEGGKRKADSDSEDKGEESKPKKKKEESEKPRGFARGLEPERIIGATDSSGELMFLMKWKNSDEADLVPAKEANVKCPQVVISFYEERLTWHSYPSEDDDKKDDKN
#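 HP1-beta protein (50 nM final) preincubated 30 min at room temperature with biotinylated H3(1-18)K9me3 peptide (50 nM) in PBS pH 7.4, 0.01% Tween-20, then compound added for 30 min. AlphaScreen streptavidin donor/nickel chelate acceptor beads (10 ug/mL final), 30 min dark, luminescence read.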
# Starred values were filed as active, the others as inactive; ? = inconclusive; · = no result given; [ ] = remark or other dose. The call rests on the fitted dose curve; in most records, active means well fitted curve in the direction sought with a large enough effect; inconclusive means small, poorly fitted or top-dose-only effect, or another doubt; inactive means no such curve, though single readings can be large; an effect the other way counts as inactive or inconclusive. Potency means the concentration at half of the fitted maximal effect.
SMILES,Sfp inh,G9a inh,JMJD2A Tudor inh,BAZ2B inh,L3MBTL1 inh,HP1b binding inh
S=c1[nH]c2ccc(Cc3ccc4[nH]c(=S)[nH]c4c3)cc2[nH]1,28.2µM*,0.282µM*,-16.4%,-20.4%,-3.1%,-10.9%
O=C(NC(=S)NCCN1CCOCC1)c1ccccc1Cl,19.8%,2.0%[59 µM],3.0%,-2.1%,4.7%,18.6%
O=C(c1ccco1)N1CCN(C(=O)c2cc(-c3ccccc3)nc3ccccc23)CC1,0.0%,-15.1%[59 µM],?,-3.5%[57.1 µM],0.0%,-2.0%
S=c1[nH]c2ccc3ccccc3c2[nH]1,-4.5%,·,-16.0%,?,-2.9%,25.4%
COc1cc(NC(=O)C2CCN(C(=O)c3sc4nc[nH]c(=O)c4c3C)CC2)cc(OC)c1OC,·,5.2%[59 µM],0.6%,0.4%,·,24.0%[57 µM]
CCCc1nn2c(=O)cc(COc3ccc(/C=C(\C#N)C(=O)Nc4ccccc4)cc3)nc2s1,·,-29.5%[59 µM],-28.1%,-35.5%,·,58.6%
Cc1cc2c(cc1C)NC(CC(=O)Nc1ccccc1SC(F)(F)F)C(=O)N2 (stereo not given),·,4.6%[59 µM],-1.0%,-0.9%,·,31.5%
Cc1ccc2c(Cl)cc(Cl)c(OCC(=O)NCc3ccco3)c2n1,?,9.4%[12.7 µM],·,39.8µM*,·,·
Cc1ccc(-c2ccc(S(=O)(=O)N3CCCC3)cc2)cc1,11.0%,?,-4.1%,-3.5%,7.3%,35.1%
Cc1nn(CCOc2ccccc2Cl)c(C)c1[N+](=O)[O-],5.1%,50.1µM*,-7.7%,4.4%,·,10.0%
CCc1ccc(Nc2n[n+](-c3ccccc3)c(-c3ccc(C(=O)O)cc3)s2)cc1,44.7µM*,31.6µM*,79.4µM*,35.5µM*,-2.0%,-9.2%
CCOC(=O)c1c(C)oc2ncnc(Nc3ccc(OC)cc3OC)c12,·,1.9%[59 µM],-7.3%,0.6%,·,30.6%
Cc1cc(OCCCCCNCCO)ccc1Cl,-8.3%,11.2%[59 µM],3.3%,1.1%,-14.9%,35.6%
O=C(Nc1nc(-c2ccccn2)cs1)c1ccc([N+](=O)[O-])o1,15.8µM*,6.31µM*,22.4µM*,20µM*,12.6µM*,?
CC(=O)O[C@@H]1CC2C(C)(C)C(=O)C=C[C@]2(C)C2CC[C@]3(C)C(=CC[C@H]3C3CO[C@@H](C(C)(C)O)[C@H](O)C3)[C@@]21C (stereo not given in full),89.1µM*,·,·,·,·,·
CCN(C(=O)C(NS(=O)(=O)c1cccc2nsnc12)c1ccccc1)c1ccccc1 (stereo not given),·,2.82µM*,?,·,·,5.3%
S=C(NC1CCCCC1)N1CCn2cccc2C1c1cccnc1 (stereo not given),2.1%,70.8µM*,-35.9%,?,·,-27.0%
COc1ccc(NC(=O)C2=CC(c3cccs3)=NS(=O)(=O)N2C)cc1,18.0%,-11.6%,?,-26.5%,-6.0%,5.5%
COc1cccc(NS(=O)(=O)c2ccc3c(c2)C2C=CCC2C(c2ccc(C(=O)O)cc2)N3)c1 (stereo not given),31.6µM*,7.94µM*,44.7µM*,44.7µM*,10µM*,?
CCCCc1nc2cc(C(=O)N3CCCCC3CC(=O)OCC)ccc2o1 (stereo not given),5.9%,72.3%,-5.8%,-0.9%,·,27.1%
CC1(C)Cc2c(sc3c2C(=O)N(c2ccccc2)C2=NCCN23)CS1,89.1µM*,-4.8%[0.501 µM],-17.6%,?,-0.6%,28.1%
Cc1ccc(CNC(=O)c2cnc(N3CCCCC3)c3ccccc23)cc1,·,34.5%[59 µM],21.3%,25.5%,·,50.5%[57 µM]
COc1cccc(-c2sc3ccc(OC)cc3c2-c2ccc(C(N)=O)cc2)c1,·,0.1%[0.501 µM],-16.8%,3.4%,-8.9%,19.0%
COc1ccc(C(=O)/C=C/C(=O)N(CC(=O)NC2CCCCC2)Cc2ccc(F)cc2)c(O)c1,8.91µM*,·,-21.0%,-13.5%,11.7%,24.3%
CCOc1cc(CNc2ccc(N3CCN(C(C)=O)CC3)cc2)cc(Br)c1OC,?,28.2µM*,35.5µM*,31.6µM*,?,?
SMILES,Sfp inh,G9a inh,JMJD2A Tudor inh,BAZ2B inh,L3MBTL1 inh,HP1b binding inh
CCOc1cc(/C=C2/C(=O)ON=C2C)ccc1OCc1ccccc1F,20µM*,?,?,?,-5.0%,2.8%
Cc1c(Cl)cccc1NC(=O)CCCCCN1C(=O)CCC1=O,-12.1%,-6.3%[12.7 µM],10.4%,13.3%,-4.2%,34.2%
C=C1C[C@@]23C[C@@]1(O)CC[C@@H]2[C@]12C=C[C@@H](O)[C@](C)(C(=O)O1)[C@@H]2[C@@H]3C(=O)O,13.0%,·,·,·,·,·
COc1ccc(CNC(=O)CCC(=O)N2CC3CCCN3c3ccccc32)cc1 (stereo not given),·,-14.2%[59 µM],?,-36.8%,·,-4.9%
COc1cccc(-c2sc3ccccc3c2-c2ccc(OCCN(C)C)cc2)c1,·,·,44.7µM*,·,-11.9%,?
CCc1cccc(NC(=O)c2sc3nc4n(c(=O)c3c2C)CCC4)c1,-3.8%,20.8%,-0.7%,-18.4%,·,19.7%
Cn1cc(C(=O)NCCc2ccccc2)c(=O)c2cc(S(=O)(=O)N3CCCCC3)ccc21,·,0.3%[59 µM],-0.7%,·,·,39.9%
Cc1ccc(Nc2cc(C)c(O)c(C)c2)cc1,?,25.1µM*,39.8µM*,7.08µM*,?,50.1µM*
Cc1ccc(-c2csc(N3CCN(c4cc5c(cc4Cl)nc(C)n5CCN4CCCCC4)CC3)n2)cc1,50.1µM*,44.7µM*,39.8µM*,-38.3%[57.1 µM],-5.4%,-24.5%
O=C1C2C(c3ccccc3)CC=CC2C(c2ccc3ccccc3c2)N1Cc1ccccc1 (stereo not given),-2.1%,·,-15.9%,·,·,21.6%
CCc1c(C)sc2c1CCN(Cc1ccc(F)cc1)C2c1ccccc1 (stereo not given),·,?,?,-32.8%,·,1.8%
Cc1ccc(-c2nc(C)c(CCNC(=O)C(=O)Nc3ccc(C)c(Cl)c3)s2)cc1,·,1.1%[59 µM],-1.6%,-21.2%,·,28.4%[57 µM]
COc1ccc(S(=O)(=O)N2N=C(c3cccc(NS(C)(=O)=O)c3)CC2c2ccco2)cc1 (stereo not given),-24.1%,44.7µM*,2.7%,-29.9%,·,66.1%
N=c1c2c3c(sc2nc2n1CCCCC2)CCCCC3,-18.8%,50.1µM*,9.5%,7.5%,4.7%,23.5%
COc1ccc(/C=N\NC(=O)c2cc(O)c(O)c(O)c2)cc1COc1ccc(C(=O)OCC(C)C)cc1,?,22.4µM*,?,56.2µM*,·,-7.1%
O=C(Nc1ccccc1)c1cccc(S(=O)(=O)Nc2cccc(F)c2)c1,·,0.7%[59 µM],-9.5%,3.0%,·,61.9%
OC1OC[C@H](O)[C@@H](O)[C@H]1O (stereo not given in full),5.5%,·,·,·,·,·
O=C(NCCN1CCOCC1)c1cc(-c2ccc(F)cc2)nc2ccccc12,·,18.3%[2.33 µM],-9.7%,7.8%,10.3%,8.8%

# Assay outcomes: PubChem BioAssay, National Center for Advancing Translational Sciences (NCATS)
